The nature of assay [1]: NCI Yeast Anticancer Drug Screen. Data for the rad50 strain (AID 155).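 Note: 0% = growth of vehicle-only cultures of the same strain.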 Conditions: S. cerevisiae rad50 strain growth inhibition, stronger effect = higher value. In outline:
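Compounds were tested on a yeast strain with an engineered DNA damage repair alteration; the reported value is growth inhibition normalised to vehicle treatment.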

Assay [2] is described as follows: NCI Yeast Anticancer Drug Screen. Data for the mec2-1 strain (AID 157). To be noted: S. cerevisiae mec2-1 strain, stronger effect = higher value. In outline:
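Cells of the genetically defined mec2-1 yeast strain are incubated with test compound. Inhibition of growth is calculated against vehicle-treated controls.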

Assay [3] in a line: NCI Yeast Anticancer Drug Screen. Data for the sgs1 mgt1 strain (AID 161).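 Note: 0% = growth of cultures given vehicle only.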 Conditions: S. cerevisiae sgs1 mgt1 strain, stronger effect = higher value. In outline: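 Read-out: growth inhibition vs vehicle controls. Cells: mutant yeast strain deficient in DNA damage repair.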
Assay [4] in a line: NCI Yeast Anticancer Drug Screen. Data for the cln2 rad14 strain (AID 165).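 Note: 0% = growth equal to vehicle treated cultures.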 To be noted: S. cerevisiae cln2 rad14 strain, stronger effect = higher value. The essentials: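 The screen exposed genetically defined yeast (cln2 rad14) to test compounds and scored growth inhibition relative to vehicle-treated controls.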
Assay [5] can be described thus: NCI Yeast Anticancer Drug Screen. Data for the bub3 strain (AID 167). Conditions: S. cerevisiae bub3 mutant strain, stronger effect = higher value. The essentials: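 Growth of a checkpoint-deficient yeast mutant is measured after compound exposure. Values represent inhibition relative to vehicle.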
Assay [6] in a line: NCI Yeast Anticancer Drug Screen. Data for the mlh1 rad18 strain (AID 175). To be noted: S. cerevisiae mlh1 rad18 strain growth inhibition, stronger effect = higher value. The essentials: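 Compound-treated yeast growth, normalised to vehicle controls. Strain bears defined DNA repair mutations.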
Setting [7] is: at 5.0 µM (retest, dose inferred, filed as 0.5).
Setting [8] is: at 50.0 µM (retest, dose inferred, filed as 5.0).

About 79,000 compounds went through this panel and 15% of them were active in at least one assay; those are over-represented in the sample as a whole. Unmarked numbers belong to inactive results. The source made the active and inactive calls. Cut-off read from the data, not from the text of the source: active = growth inhibition above about 70%; inactive = the rest.

For the molecule `NC(=O)C1C(=O)c2cccc3c2C1(Br)C(Br)CCC3` (configuration not stated), the growth inhibition is 12% in assay [1] (setting [7]); 99% (active) in assay [1] (setting [8]); 99.2% (active) in assay [1] (at 50.0 µM); -5% in assay [2] (setting [7]); 100% (active) in assay [2] (setting [8]); 99.4% (active) in assay [2] (at 50.0 µM). Besides, the growth inhibition was 26% in assay [3] (setting [7]); 100% (active) in assay [3] (setting [8]); 99.5% (active) in assay [3] (at 50.0 µM); 2% in assay [4] (setting [7]); 98% (active) in assay [4] (setting [8]); 98.8% (active) in assay [4] (at 50.0 µM). Further, the growth inhibition is 7% in assay [5] (setting [7]); 99% (active) in assay [5] (setting [8]); 99.2% (active) in assay [5] (at 50.0 µM); 12% in assay [6] (setting [7]); 99% (active) in assay [6] (setting [8]); 99.3% (active) in assay [6] (at 50.0 µM).

Regarding `C/C=C(\C)[C@H](O)C(COCc1ccccc1)NS(=O)(=O)c1ccc(C)cc1` (some centres not stated), the growth inhibition was -5% in assay [1] (setting [7]); 44% in assay [1] (setting [8]); 30.1% in assay [1] (at 50.0 µM); -3% in assay [2] (setting [7]); 26% in assay [2] (setting [8]); 98.5% (active) in assay [2] (at 50.0 µM). The growth inhibition in assay [3] (setting [7]) is -7%; in assay [3] (setting [8]), 43%; in assay [3] (at 50.0 µM) it was 36.8%; in assay [4] (setting [7]), -2%; in assay [4] (setting [8]), 47%; in assay [4] (at 50.0 µM), 22.6%. Also, the growth inhibition was -3% in assay [5] (setting [7]); 51% in assay [5] (setting [8]); 97.5% (active) in assay [5] (at 50.0 µM); -4% in assay [6] (setting [7]); 36% in assay [6] (setting [8]); 58.5% in assay [6] (at 50.0 µM).

Consider `Cn1c2c(c3ccccc31)CCN(CCN1CCN(c3ccccc3)CC1)C2=O`, for which the growth inhibition in assay [1] (setting [7]) is 30%; in assay [1] (setting [8]), 31%; in assay [1] (at 50.0 µM), 71.9% (active); in assay [2] (setting [7]), 21%; in assay [2] (setting [8]), 29%; in assay [2] (at 50.0 µM) it was 43%. For the same molecule, the growth inhibition in assay [3] (setting [7]) is 28%; in assay [3] (setting [8]) it was 37%; in assay [3] (at 50.0 µM), 79% (active); in assay [4] (setting [7]), 26%; in assay [4] (setting [8]) it was 24%; in assay [4] (at 50.0 µM) it was 60.6%. Further, the growth inhibition in assay [5] (setting [7]) was 32%; in assay [5] (setting [8]), 43%; in assay [5] (at 50.0 µM), 67.5%; in assay [6] (setting [7]), 32%; in assay [6] (setting [8]), 35%; in assay [6] (at 50.0 µM), 59.8%.

On to `CC(O[Si](C)(C)C(C)(C)C)C(=O)Sc1ccccn1` (configuration not stated), for which the growth inhibition in assay [1] (setting [7]) is -1%; in assay [1] (setting [8]), 66%; in assay [1] (at 50.0 µM) it was 95.3% (active); in assay [2] (setting [7]) it was -9%; in assay [2] (setting [8]) it was 97% (active); in assay [2] (at 50.0 µM) it was 97.2% (active). Also, the growth inhibition in assay [3] (setting [7]) is -6%; in assay [3] (setting [8]), 54%; in assay [3] (at 50.0 µM), 95.5% (active); in assay [4] (setting [7]) it was -10%; in assay [4] (setting [8]) it was 84% (active); in assay [4] (at 50.0 µM) it was 85.9% (active). Also, the growth inhibition is -6% in assay [5] (setting [7]); 99% (active) in assay [5] (setting [8]); 93.9% (active) in assay [5] (at 50.0 µM); -9% in assay [6] (setting [7]); 48% in assay [6] (setting [8]); 94.7% (active) in assay [6] (at 50.0 µM).

For `O=C1C=CC2C(=O)c3ccccc3C(=O)C2=C1` (configuration not stated), the growth inhibition in assay [1] (setting [7]) is 21%; in assay [1] (setting [8]), 89% (active); in assay [1] (at 50.0 µM), 73.5% (active); in assay [2] (setting [7]), 17%; in assay [2] (setting [8]), 76% (active); in assay [2] (at 50.0 µM), 63.5%. Further, the growth inhibition in assay [3] (setting [7]) was 4%; in assay [3] (setting [8]), 72% (active); in assay [3] (at 50.0 µM), 56.9%; in assay [4] (setting [7]) it was 5%; in assay [4] (setting [8]), 71% (active); in assay [4] (at 50.0 µM), 66.7%. Further, the growth inhibition in assay [5] (setting [7]) was 1%; in assay [5] (setting [8]) it was 55%; in assay [5] (at 50.0 µM) it was 45.5%; in assay [6] (setting [7]), 4%; in assay [6] (setting [8]), 67%; in assay [6] (at 50.0 µM), 69.2%.

On to `CCOC(=O)c1cc(C)ccc1-c1ccc(C)cc1C(=O)OCC`, for which the growth inhibition was 1% in assay [1] (setting [7]); 29% in assay [1] (setting [8]); 57.6% in assay [1] (at 50.0 µM); -10% in assay [2] (setting [7]); 8% in assay [2] (setting [8]); 67.8% in assay [2] (at 50.0 µM). For the same molecule, the growth inhibition is 1% in assay [3] (setting [7]); 68% in assay [3] (setting [8]); 77% (active) in assay [3] (at 50.0 µM); -1% in assay [4] (setting [7]); 17% in assay [4] (setting [8]); 3.55% in assay [4] (at 50.0 µM). The growth inhibition in assay [5] (setting [7]) was 6%; in assay [5] (setting [8]), 46%; in assay [5] (at 50.0 µM) it was 86.8% (active); in assay [6] (setting [7]), 2%; in assay [6] (setting [8]), 28%; in assay [6] (at 50.0 µM), 75.5% (active).

For `Cc1ccc(S(=O)(=O)N/N=C2/CCC3(O)CC2(C)CCC2[C@H]3CC2(C)C)cc1` (some centres not stated), the growth inhibition was 17% in assay [1] (setting [7]); 72% (active) in assay [1] (setting [8]); 66.7% in assay [1] (at 50.0 µM); -7% in assay [2] (setting [7]); 83% (active) in assay [2] (setting [8]); 57.2% in assay [2] (at 50.0 µM). The growth inhibition is 1% in assay [3] (setting [7]); 54% in assay [3] (setting [8]); 70.2% (active) in assay [3] (at 50.0 µM); 13% in assay [4] (setting [7]); 69% in assay [4] (setting [8]); 83.8% (active) in assay [4] (at 50.0 µM). Moreover, the growth inhibition in assay [5] (setting [7]) was 2%; in assay [5] (setting [8]), 86% (active); in assay [5] (at 50.0 µM) it was 75% (active); in assay [6] (setting [7]) it was 5%; in assay [6] (setting [8]), 88% (active); in assay [6] (at 50.0 µM), 70.7% (active).

On to `Clc1ccc2c(Cl)c3c(nc2c1)CCCC3`, for which the growth inhibition in assay [1] (setting [7]) is -1%; in assay [1] (setting [8]), 98% (active); in assay [1] (at 50.0 µM) it was 99% (active); in assay [2] (setting [7]), 2%; in assay [2] (setting [8]), 99% (active); in assay [2] (at 50.0 µM), 99.5% (active). Further, the growth inhibition in assay [3] (setting [7]) is 2%; in assay [3] (setting [8]), 99% (active); in assay [3] (at 50.0 µM) it was 48.1%; in assay [4] (setting [7]), 0%; in assay [4] (setting [8]), 99% (active); in assay [4] (at 50.0 µM) it was 99.3% (active). Also, the growth inhibition was 3% in assay [5] (setting [7]); 98% (active) in assay [5] (setting [8]); 99.5% (active) in assay [5] (at 50.0 µM); -5% in assay [6] (setting [7]); 94% (active) in assay [6] (setting [8]); 99.2% (active) in assay [6] (at 50.0 µM).

As for `CN(Cc1cnc2nc(N[Si](C)(C)C)nc(N[Si](C)(C)C)c2n1)c1ccc(C(=O)NC(CCC(=O)O[Si](C)(C)C)C(=O)O[Si](C)(C)C)cc1` (configuration not stated), the growth inhibition in assay [1] (setting [7]) was 19%; in assay [1] (setting [8]), 89% (active); in assay [1] (at 50.0 µM) it was 91% (active); in assay [2] (setting [7]), 66%; in assay [2] (setting [8]) it was 97% (active); in assay [2] (at 50.0 µM), 98.3% (active). In addition, the growth inhibition in assay [3] (setting [7]) is 2%; in assay [3] (setting [8]) it was 72% (active); in assay [3] (at 50.0 µM) it was 64.7%; in assay [4] (setting [7]), -8%; in assay [4] (setting [8]), 47%; in assay [4] (at 50.0 µM) it was 26%. Moreover, the growth inhibition in assay [5] (setting [7]) is -4%; in assay [5] (setting [8]), 90% (active); in assay [5] (at 50.0 µM) it was 69.7%; in assay [6] (setting [7]), 15%; in assay [6] (setting [8]), 81% (active); in assay [6] (at 50.0 µM), 60.6%.

The values are drawn from PubChem BioAssay (NCI).
